Reference: PubChem BioAssay
Results filed as inconclusive are left out. The source made the active and inactive calls.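 How the source made its calls, unless noted: active means inhibition above 50%, about 3 SD of the validation set; inactive means the rest.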

Legend:
[1] = yeast TOR pathway RPL19A-GFP modulators, primary screen, cell-based, S. cerevisiae, multiplex flow cytometry (AID 1862; in the data active means percent of DMSO control GFP below about 86%;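 further: lower values mimic rapamycin by blocking the RPL19A rise seen in DMSO cells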); conditions: S. cerevisiae RPL19A-GFP strain, flow cytometry fluorescence, 3 h; at 10 µM; stronger effect = lower value
[2] = modulators of MEP2-GFP levels in yeast, primary screen, S. cerevisiae, multiplex flow cytometry (AID 1867;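 active means GFP response, as percent of the DMSO control, above the screen-wide mean plus 3 SD, about 139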;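 further: median GFP channel fluorescence of barcode-gated MEP2-GFP cells measured by flow cytometry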); conditions: S. cerevisiae MEP2-GFP strain, 3 h, at 10 µM, stronger effect = higher value, 100% means same as DMSO wells
[3] = modulators of CIT2-GFP expression in yeast, primary screen, S. cerevisiae, GFP fusion, multiplex flow cytometry (AID 1870;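 active means percent response above a set limit, the screen-wide mean plus 3 SD, cut at about 130% in these data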;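 further: barcoded CIT2-GFP strain pooled with four other GFP strains with rapamycin as positive control; median GFP fluorescence per well over plate mean of DMSO wells so 100% = DMSO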); conditions: 3 h, at 10 µM, stronger effect = higher value
[4] = modulators of LAP4-GFP expression in yeast, primary screen, S. cerevisiae, multiplex flow cytometry (AID 1873;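 active means GFP signal, as percent of the solvent control, above the screen mean plus 3 SD, about 149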); conditions: 3 h, at 10 µM, stronger effect = higher value
[5] = modulators of AGP1-GFP expression in yeast TOR pathway, primary screen, cell-based, multiplex flow cytometry, S. cerevisiae (AID 1887;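 active means GFP signal above the screen-wide mean plus 3 SD, that is over about 124.5% of the solvent control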;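 further: AGP1-GFP fusion strain of S. cerevisiae within a five-strain barcoded multiplex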); conditions: 3 h, at 10 µM, stronger effect = higher value
[6] = inhibitors of CD8+ T cell-vesicle binding, pilot screen, LFA-1/ICAM-1 modulator project, MLPCN validation set, flow cytometry (AID 2523;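 active means response below a set limit, under 55% cells CD8-positive and vesicle-bound, and CD8 cells' 90th-percentile brightness under 279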;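 on vesicle binding response: mean PE anti-B7-1 fluorescence of CD8+ cells relative to row control; 100% = QL9-loaded vesicles with DMSO vehicle in the same plate row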); conditions: 2C mouse CD8+ T cells, at 7 µM, stronger effect = lower value; double positive events: measured here: CD8+/vesicle+ event percentage
[7] = target: Integrin beta-1 (Homo sapiens) + Integrin alpha-4 (Homo sapiens) (UniProt P13612+P05556); experiment: inhibition of HUTS-21 binding to VLA-4, pilot screen, VLA-4 allosteric modulator project, U937 cells, HUTS-21 mAb, flow cytometry, validation set (AID 2674); conditions: HUTS-21 LIBS mAb binding, at 6.7 µM, stronger effect = higher value, binding induced by LDV ligand;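 further: antibody binding induced by the VLA-4 ligand LDV present at three times its Kd; 0% = LDV ligand with antibody and no compound and 100% = antibody without LDV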
Sequence of Integrin beta-1 (Homo sapiens) + Integrin alpha-4 (Homo sapiens) (P05556 whole entry, looked up): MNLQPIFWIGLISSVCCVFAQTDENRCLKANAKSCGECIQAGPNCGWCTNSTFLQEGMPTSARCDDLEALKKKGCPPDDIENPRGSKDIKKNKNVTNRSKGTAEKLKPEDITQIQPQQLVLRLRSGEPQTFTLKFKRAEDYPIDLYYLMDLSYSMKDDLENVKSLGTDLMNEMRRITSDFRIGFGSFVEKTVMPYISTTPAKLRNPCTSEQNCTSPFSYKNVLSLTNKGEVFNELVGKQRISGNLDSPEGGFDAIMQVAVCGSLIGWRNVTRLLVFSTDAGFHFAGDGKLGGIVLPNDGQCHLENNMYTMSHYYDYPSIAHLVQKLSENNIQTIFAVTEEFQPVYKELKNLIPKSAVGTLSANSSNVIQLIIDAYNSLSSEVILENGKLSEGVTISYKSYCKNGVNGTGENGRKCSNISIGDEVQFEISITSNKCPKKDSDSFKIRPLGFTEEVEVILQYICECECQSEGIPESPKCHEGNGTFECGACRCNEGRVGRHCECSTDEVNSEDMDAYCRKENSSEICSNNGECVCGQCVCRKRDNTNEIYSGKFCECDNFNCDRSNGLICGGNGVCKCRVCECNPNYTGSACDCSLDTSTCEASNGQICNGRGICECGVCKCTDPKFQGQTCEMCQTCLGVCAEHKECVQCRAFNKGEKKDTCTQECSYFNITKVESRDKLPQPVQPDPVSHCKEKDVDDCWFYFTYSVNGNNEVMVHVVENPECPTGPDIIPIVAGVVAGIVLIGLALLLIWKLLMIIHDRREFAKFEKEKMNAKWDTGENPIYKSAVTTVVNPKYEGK
Sequence of Integrin beta-1 (Homo sapiens) + Integrin alpha-4 (Homo sapiens) (P13612 whole entry, looked up): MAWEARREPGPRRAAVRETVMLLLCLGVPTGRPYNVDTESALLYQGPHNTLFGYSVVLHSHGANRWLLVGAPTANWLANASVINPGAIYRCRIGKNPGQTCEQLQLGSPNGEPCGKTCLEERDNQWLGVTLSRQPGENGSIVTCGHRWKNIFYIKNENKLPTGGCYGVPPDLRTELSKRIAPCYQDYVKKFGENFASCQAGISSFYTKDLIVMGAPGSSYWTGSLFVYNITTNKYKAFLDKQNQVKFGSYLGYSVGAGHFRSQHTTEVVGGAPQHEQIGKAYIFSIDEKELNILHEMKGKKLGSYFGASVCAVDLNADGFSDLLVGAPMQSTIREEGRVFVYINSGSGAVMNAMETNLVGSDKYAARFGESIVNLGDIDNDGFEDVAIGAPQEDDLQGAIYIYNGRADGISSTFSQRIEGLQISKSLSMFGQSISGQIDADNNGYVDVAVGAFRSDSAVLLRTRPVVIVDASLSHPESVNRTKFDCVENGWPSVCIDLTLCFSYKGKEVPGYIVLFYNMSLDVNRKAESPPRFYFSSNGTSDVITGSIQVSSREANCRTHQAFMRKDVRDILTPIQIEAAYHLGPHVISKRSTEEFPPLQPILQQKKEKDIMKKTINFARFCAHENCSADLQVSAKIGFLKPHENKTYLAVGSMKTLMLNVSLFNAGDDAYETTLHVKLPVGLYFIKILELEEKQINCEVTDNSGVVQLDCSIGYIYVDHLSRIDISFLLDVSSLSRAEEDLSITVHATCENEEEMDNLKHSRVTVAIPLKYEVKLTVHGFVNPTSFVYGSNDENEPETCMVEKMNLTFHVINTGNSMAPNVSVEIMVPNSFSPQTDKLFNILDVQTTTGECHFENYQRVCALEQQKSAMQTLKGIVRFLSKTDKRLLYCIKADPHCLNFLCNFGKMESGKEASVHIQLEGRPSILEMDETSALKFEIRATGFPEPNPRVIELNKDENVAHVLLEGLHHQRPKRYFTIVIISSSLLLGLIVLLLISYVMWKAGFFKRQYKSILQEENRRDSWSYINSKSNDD

[8] = superoxide lowering in aged yeast cells, pilot screen, validation compound set (AID 2706;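 active means superoxide response below 65% of plate, a cut near 3 SD across the whole screen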;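 further: yeast exposed to compound for one week at 30 degrees C before staining; 100% = mean of all compound wells on the same plate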); conditions: S. cerevisiae aging, superoxide DHE fluorescence; at 10 µM; stronger effect = lower value
[9] = target: Beta-adrenergic receptor kinase 1 (Homo sapiens) (UniProt P25098); experiment: GRK2 binders displacing RNA aptamer, biochemical, validation, human GRK2, bead flow cytometry (AID 488806;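 active means aptamer binding inhibition above 30%, about 3 SD of noise from non-fluorescent compounds; inactive means inhibition at or below 30%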); conditions: bead-bound GRK2, FAM-aptamer displacement, at 10 µM, stronger effect = higher value
Sequence of Beta-adrenergic receptor kinase 1 (Homo sapiens) (P25098 whole entry, looked up): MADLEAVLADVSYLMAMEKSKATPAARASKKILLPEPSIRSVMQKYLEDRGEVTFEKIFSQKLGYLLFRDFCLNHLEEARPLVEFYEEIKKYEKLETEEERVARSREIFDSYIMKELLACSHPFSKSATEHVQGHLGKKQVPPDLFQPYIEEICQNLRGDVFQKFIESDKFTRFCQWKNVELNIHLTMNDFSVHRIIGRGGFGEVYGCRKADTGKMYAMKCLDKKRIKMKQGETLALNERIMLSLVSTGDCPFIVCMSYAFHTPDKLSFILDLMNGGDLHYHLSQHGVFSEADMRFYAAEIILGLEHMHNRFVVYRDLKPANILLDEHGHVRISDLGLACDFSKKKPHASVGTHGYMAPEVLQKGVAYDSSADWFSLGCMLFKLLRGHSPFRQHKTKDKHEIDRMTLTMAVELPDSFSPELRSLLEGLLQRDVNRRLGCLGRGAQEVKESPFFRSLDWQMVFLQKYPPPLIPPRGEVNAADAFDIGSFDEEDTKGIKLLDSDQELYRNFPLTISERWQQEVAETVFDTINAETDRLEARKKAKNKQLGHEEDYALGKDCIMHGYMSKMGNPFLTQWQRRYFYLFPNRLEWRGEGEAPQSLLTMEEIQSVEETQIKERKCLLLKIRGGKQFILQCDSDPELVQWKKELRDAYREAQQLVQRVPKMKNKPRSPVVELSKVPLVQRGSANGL

[10] = target: Beta-2 adrenergic receptor (Homo sapiens) (UniProt P07550); experiment: beta2AR agonists driving receptor internalization, pilot screen, cell-based, FAP fluorogen, flow cytometry, validation set (AID 504459;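 active means percent response above 42, roughly 3 SD of non-fluorescent test compounds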;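 further: agonist-driven loss of surface beta2AR via internalization measured by FAP dye flow cytometry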); conditions: Am2.2-beta2AR cells, FAP surface receptor flow cytometry; at 10 µM; stronger effect = higher value
Sequence of Beta-2 adrenergic receptor (Homo sapiens) (P07550 whole entry, looked up): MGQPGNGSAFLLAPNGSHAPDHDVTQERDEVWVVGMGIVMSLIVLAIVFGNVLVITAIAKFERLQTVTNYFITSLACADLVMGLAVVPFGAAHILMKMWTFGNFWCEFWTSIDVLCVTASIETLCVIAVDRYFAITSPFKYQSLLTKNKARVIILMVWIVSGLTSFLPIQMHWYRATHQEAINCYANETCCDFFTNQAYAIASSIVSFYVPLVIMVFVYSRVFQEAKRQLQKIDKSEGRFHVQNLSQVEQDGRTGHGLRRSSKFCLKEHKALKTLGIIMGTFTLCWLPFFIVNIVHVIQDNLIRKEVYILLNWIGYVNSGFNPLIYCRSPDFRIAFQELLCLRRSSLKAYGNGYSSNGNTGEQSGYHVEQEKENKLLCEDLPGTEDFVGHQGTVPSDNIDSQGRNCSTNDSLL

[11] = target: AP-2 complex subunit beta (Homo sapiens) (UniProt P63010); experiment: inhibitors of arrestin peptide binding to AP2, pilot screen, biochemical, validation set, GST-AP2 beads, flow cytometry (AID 504541;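 active means inhibition above 54%, about 3 SD of non-fluorescent compounds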;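 further: AP2 carries R879A mutation and is captured from E. coli lysate; bead-bound FITC arrestin peptide fluorescence measuring arrestin peptide binding to AP2; 0% = DMSO wells and 100% = excess unlabeled arrestin peptide control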); conditions: FITC arrestin peptide, at 10 µM, stronger effect = higher value, AP2 beta2 appendage fragment, R879A mutant
Sequence of AP-2 complex subunit beta (Homo sapiens) (P63010 whole entry, looked up, the tested form may be a part, one chain of several): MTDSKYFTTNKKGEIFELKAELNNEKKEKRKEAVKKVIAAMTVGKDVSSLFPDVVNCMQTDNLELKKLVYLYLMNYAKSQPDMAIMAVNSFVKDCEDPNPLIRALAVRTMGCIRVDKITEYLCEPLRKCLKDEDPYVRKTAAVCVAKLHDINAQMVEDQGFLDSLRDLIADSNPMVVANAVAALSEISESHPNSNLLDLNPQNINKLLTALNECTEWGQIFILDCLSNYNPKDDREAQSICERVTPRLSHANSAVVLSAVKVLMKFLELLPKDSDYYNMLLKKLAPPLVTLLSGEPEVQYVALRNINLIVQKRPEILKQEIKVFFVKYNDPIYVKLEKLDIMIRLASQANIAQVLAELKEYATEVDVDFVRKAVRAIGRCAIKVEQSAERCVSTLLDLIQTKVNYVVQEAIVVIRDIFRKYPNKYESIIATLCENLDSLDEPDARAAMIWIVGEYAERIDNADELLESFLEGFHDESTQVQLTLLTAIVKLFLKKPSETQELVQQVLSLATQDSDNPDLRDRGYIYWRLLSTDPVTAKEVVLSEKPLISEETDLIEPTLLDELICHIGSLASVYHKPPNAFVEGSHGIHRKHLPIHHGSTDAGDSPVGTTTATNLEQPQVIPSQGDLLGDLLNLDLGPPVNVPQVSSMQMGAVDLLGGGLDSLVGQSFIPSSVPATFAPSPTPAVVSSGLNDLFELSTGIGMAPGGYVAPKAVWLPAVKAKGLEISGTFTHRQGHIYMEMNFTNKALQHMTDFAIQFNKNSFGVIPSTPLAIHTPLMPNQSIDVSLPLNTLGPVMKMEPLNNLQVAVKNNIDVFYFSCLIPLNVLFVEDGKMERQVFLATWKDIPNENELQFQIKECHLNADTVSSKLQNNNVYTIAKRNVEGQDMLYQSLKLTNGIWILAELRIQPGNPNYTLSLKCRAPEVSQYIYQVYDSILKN

[12] = yeast V-ATPase proton transport modulators, S. cerevisiae, pHLuorin, HTS validation (AID 504600; in the data active means response above about 15%;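 further: plate controls were DMSO for no effect and reference compound for full effect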); conditions: S. cerevisiae pHLuorin cytosolic pH, at 10 µM, stronger effect = higher value
[13] = system: anti-desmoglein-3 scFv antibody binding to human DSG3; experiment: inhibitors of anti-DSG3 scFv binding to DSG3, pilot screen, biochemical, validation compound set, bead-based, flow cytometry (AID 588368;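 active means binding below the plate cutoff, the plate median minus 3 SD, with a reading above zero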;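 further: signal is the median channel fluorescence of bead-bound GFP antibody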); conditions: Protein G beads, DSG3-Fc, scFv-GFP binding, at 10 µM, stronger effect = lower value
[14] = inhibitors of fungal efflux pumps CDR1, CDR2, MDR1, pilot screen, validation compound set, multiplex, phenotypic (AID 588506;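 active means efflux inhibition above 0.42, the validation set average plus 4 SD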;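 further: Nile Red retained in cells so higher fluorescence means more efflux inhibition; 0 = negative control wells and 1 = enniatin B 25 µM full block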); conditions: S. cerevisiae pump-expressing triplex, Nile Red efflux flow cytometry; at 10 µM; stronger effect = higher value; the pumps come from Candida albicans
[15] = target: ATP-binding cassette sub-family B member 6 (Homo sapiens) (UniProt Q9NP58); experiment: ABCB6 transporter inhibitors, pilot screen, K562-ABCB6 cells, flow cytometry, validation set (AID 588550;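 active means inhibition above the screen-wide mean plus 3 SD, about 51%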;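 further: 0% = DMSO wells and 100% = benzethonium chloride 70 µM positive control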); conditions: K562-ABCB6 porphyrin accumulation, 1 h, at 10 µM, stronger effect = higher value
Sequence of ATP-binding cassette sub-family B member 6 (Homo sapiens) (Q9NP58 whole entry, looked up): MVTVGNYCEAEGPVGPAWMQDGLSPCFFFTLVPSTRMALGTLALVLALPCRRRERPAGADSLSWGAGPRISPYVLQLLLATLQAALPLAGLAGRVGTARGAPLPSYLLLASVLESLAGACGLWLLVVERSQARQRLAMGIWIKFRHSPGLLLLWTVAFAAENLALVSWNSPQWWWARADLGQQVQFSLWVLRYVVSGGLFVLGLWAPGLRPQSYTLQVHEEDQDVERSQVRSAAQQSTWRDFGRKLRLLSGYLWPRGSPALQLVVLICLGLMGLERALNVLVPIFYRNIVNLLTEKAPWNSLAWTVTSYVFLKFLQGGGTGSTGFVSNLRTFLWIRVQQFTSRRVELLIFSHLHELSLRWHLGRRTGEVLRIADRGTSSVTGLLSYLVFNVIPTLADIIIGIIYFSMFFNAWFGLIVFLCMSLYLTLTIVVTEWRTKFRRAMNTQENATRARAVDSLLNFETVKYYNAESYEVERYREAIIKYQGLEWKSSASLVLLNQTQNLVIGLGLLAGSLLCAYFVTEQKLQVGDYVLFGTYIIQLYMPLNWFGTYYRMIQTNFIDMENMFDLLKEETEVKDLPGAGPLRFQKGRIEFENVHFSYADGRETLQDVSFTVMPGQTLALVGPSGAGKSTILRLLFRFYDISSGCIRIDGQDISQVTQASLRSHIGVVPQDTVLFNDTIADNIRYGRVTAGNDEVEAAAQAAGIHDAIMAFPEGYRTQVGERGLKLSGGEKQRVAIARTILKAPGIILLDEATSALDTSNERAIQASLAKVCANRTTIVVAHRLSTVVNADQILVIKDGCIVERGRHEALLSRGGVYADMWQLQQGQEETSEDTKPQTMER

[16] = promoters of myeloid differentiation in arrested cells, primary screen, cell-based, GFP/MAC1 double positive, flow cytometry, validation set (AID 588685;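 active means differentiation response of at least 50%, scaled between solvent and reference control, from cells with both markers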;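 further: compound exposure lasts four days before antibody staining and flow analysis; 0% = DMSO wells and 100% = 5 µM fulvestrant positive control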); conditions: ER-HoxA9 marrow cells, stronger effect = higher value, normalized: vehicle 0, fulvestrant 100

CSCCC(NC(C)=O)C(=O)Oc1ccc2c3c(c(=O)oc2c1)CCCC3 (stereo not drawn)
inactive: percent of DMSO control GFP [1] 102% | GFP response vs DMSO [2] 101% | percent response of DMSO control [3] 105% | GFP response vs DMSO [4] 99.9% | GFP response, % of DMSO [5] 100% | vesicle binding response [6] 56% | inhibition [7] 3.7% | superoxide response (% of plate) [8] 102% | aptamer binding inhibition [9] 4% | response [10] -6.44% | inhibition [11] 17.4% | response [12] -2.62% | binding (% of control) [13] 93.2% | efflux inhibition (fraction of control) [14] -0.01 | inhibition [15] 11% | differentiation response [16] 0.24%
61.1%: double positive events [6]

OCCC1CN(Cc2nc(-c3ccccc3)cs2)CCN1Cc1ccc(F)cc1 (stereo not drawn)
inactive: percent of DMSO control GFP [1] 106% | GFP response vs DMSO [2] 98.7% | percent response of DMSO control [3] 115% | GFP response vs DMSO [4] 100% | GFP response, % of DMSO [5] 104% | vesicle binding response [6] 312% | inhibition [7] -6.45% | superoxide response (% of plate) [8] 103% | aptamer binding inhibition [9] 0% | response [10] 2.61% | inhibition [11] -6.97% | response [12] -2.6% | binding (% of control) [13] 100% | efflux inhibition (fraction of control) [14] 0.31 | inhibition [15] 9% | differentiation response [16] -6.03%
68.6%: double positive events [6]

COC(=O)c1sccc1NC(=O)Nc1ccccc1F
69.3%: double positive events [6]
inactive: percent of DMSO control GFP [1] 100% | GFP response vs DMSO [2] 103% | percent response of DMSO control [3] 105% | GFP response vs DMSO [4] 88.2% | GFP response, % of DMSO [5] 101% | vesicle binding response [6] 197% | inhibition [7] 5.61% | superoxide response (% of plate) [8] 93.7% | aptamer binding inhibition [9] -3% | response [10] 2% | inhibition [11] -3.3% | response [12] -6.01% | binding (% of control) [13] 103% | efflux inhibition (fraction of control) [14] -0.28 | inhibition [15] 23% | differentiation response [16] 7.13%

Cc1c(O)c(=O)ccn1C
inactive: percent of DMSO control GFP [1] 90.4% | GFP response vs DMSO [2] 121% | percent response of DMSO control [3] 103% | GFP response vs DMSO [4] 76.5% | GFP response, % of DMSO [5] 95.4% | vesicle binding response [6] 412% | inhibition [7] 6.46% | superoxide response (% of plate) [8] 99.1% | aptamer binding inhibition [9] 1% | response [10] -11.3% | inhibition [11] -9.42% | response [12] 3.11% | binding (% of control) [13] 102% | efflux inhibition (fraction of control) [14] 0.27 | inhibition [15] 9% | differentiation response [16] -3.28%
64.3%: double positive events [6]

CCc1cc2c(C)cc(=O)oc2cc1OC(=O)C1CCCN1C(=O)OC(C)(C)C (stereo not drawn)
57.4%: double positive events [6]
inactive: percent of DMSO control GFP [1] 103% | GFP response vs DMSO [2] 95.2% | percent response of DMSO control [3] 110% | GFP response vs DMSO [4] 82% | GFP response, % of DMSO [5] 96.3% | vesicle binding response [6] 247% | inhibition [7] 0.94% | superoxide response (% of plate) [8] 92.9% | aptamer binding inhibition [9] 2% | response [10] 19.6% | inhibition [11] -11.6% | response [12] 1.36% | binding (% of control) [13] 103% | efflux inhibition (fraction of control) [14] -0.03 | inhibition [15] 6% | differentiation response [16] -20%

Cc1nc(-c2coc3c(CN(C)C)c(O)ccc3c2=O)cs1
inactive: percent of DMSO control GFP [1] 92.6% | GFP response vs DMSO [2] 131% | percent response of DMSO control [3] 104% | GFP response vs DMSO [4] 85.8% | GFP response, % of DMSO [5] 88% | vesicle binding response [6] 143% | inhibition [7] -26.5% | superoxide response (% of plate) [8] 98.6% | aptamer binding inhibition [9] 6% | response [10] 4.53% | inhibition [11] 2.27% | response [12] -0.21% | binding (% of control) [13] 105% | efflux inhibition (fraction of control) [14] -0.46 | inhibition [15] 11% | differentiation response [16] -1.64%
61.6%: double positive events [6]

O=C(NO)c1ccccc1O
63.6%: double positive events [6]
inactive: percent of DMSO control GFP [1] 103% | GFP response vs DMSO [2] 107% | percent response of DMSO control [3] 105% | GFP response vs DMSO [4] 94.8% | GFP response, % of DMSO [5] 106% | vesicle binding response [6] 158% | inhibition [7] 8.29% | superoxide response (% of plate) [8] 95.5% | aptamer binding inhibition [9] 2% | response [10] -0.56% | inhibition [11] 36.8% | response [12] -8.07% | binding (% of control) [13] 98.8% | efflux inhibition (fraction of control) [14] 0.03 | inhibition [15] 9% | differentiation response [16] -13.3%

NS(=O)(=O)c1cc(C2(O)NC(=O)c3ccccc32)ccc1Cl (stereo not drawn)
inactive: percent of DMSO control GFP [1] 101% | GFP response vs DMSO [2] 117% | percent response of DMSO control [3] 115% | GFP response vs DMSO [4] 78.7% | GFP response, % of DMSO [5] 89.6% | vesicle binding response [6] 252% | inhibition [7] -16.8% | superoxide response (% of plate) [8] 110% | aptamer binding inhibition [9] -6% | response [10] -3.96% | inhibition [11] -17.4% | response [12] 1.36% | binding (% of control) [13] 105% | efflux inhibition (fraction of control) [14] -0.13 | inhibition [15] 9% | differentiation response [16] 4.09%
58.2%: double positive events [6]

COc1ccc(S(=O)(=O)NCc2ccco2)c2ccccc12
inactive: percent of DMSO control GFP [1] 100% | GFP response vs DMSO [2] 104% | percent response of DMSO control [3] 88.2% | GFP response vs DMSO [4] 114% | GFP response, % of DMSO [5] 87% | vesicle binding response [6] 175% | inhibition [7] 7.76% | superoxide response (% of plate) [8] 89.3% | aptamer binding inhibition [9] 3% | response [10] -3.81% | inhibition [11] -4.99% | response [12] 1.41% | binding (% of control) [13] 96.3% | efflux inhibition (fraction of control) [14] -0.13 | inhibition [15] 7% | differentiation response [16] 2.4%
62.3%: double positive events [6]
